Laboratory results taken from PubChem BioAssay.
Calls of active or inactive are those of the source. Unless noted, the rule behind the calls is not given here.

Key:
[1] = HepG2 liver cancer cell viability effects, profiling panel, resazurin fluorescence, 24 h, PK04 Diversity Set (AID 1172); conditions: higher = more signal; note: test concentration not given here
[2] = basal S. cerevisiae growth modulation, no modifier, primary screen, OD600, strain BY4716, 24 h, basal condition (AID 1173); conditions: OD600, 24 h, higher = more signal, called active from +8 up or from −8 down
[3] = MM1S myeloma cell viability, profiling panel, resazurin fluorescence, basal, 24 h, PK04 Diversity Set (AID 1174); conditions: higher = more signal, called active from +8 up or from −8 down;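 note: MM1S multiple myeloma cell line; test concentration not given here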
[4] = target: Dihydroorotate dehydrogenase (quinone), mitochondrial (Plasmodium falciparum (isolate 3D7)) (UniProt Q08210); assay: PfDHODH enzyme inhibitors, primary screen, biochemical, C-terminal His tag, absorbance 600 nm (AID 1175); conditions: DCIP absorbance 600 nm, higher = more signal, called active from +8 up or from −8 down;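 note: recombinant parasite enzyme with a five histidine tag at its C terminus; test concentration not given here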
Sequence of Dihydroorotate dehydrogenase (quinone), mitochondrial (Plasmodium falciparum (isolate 3D7)) (Q08210 whole entry, looked up): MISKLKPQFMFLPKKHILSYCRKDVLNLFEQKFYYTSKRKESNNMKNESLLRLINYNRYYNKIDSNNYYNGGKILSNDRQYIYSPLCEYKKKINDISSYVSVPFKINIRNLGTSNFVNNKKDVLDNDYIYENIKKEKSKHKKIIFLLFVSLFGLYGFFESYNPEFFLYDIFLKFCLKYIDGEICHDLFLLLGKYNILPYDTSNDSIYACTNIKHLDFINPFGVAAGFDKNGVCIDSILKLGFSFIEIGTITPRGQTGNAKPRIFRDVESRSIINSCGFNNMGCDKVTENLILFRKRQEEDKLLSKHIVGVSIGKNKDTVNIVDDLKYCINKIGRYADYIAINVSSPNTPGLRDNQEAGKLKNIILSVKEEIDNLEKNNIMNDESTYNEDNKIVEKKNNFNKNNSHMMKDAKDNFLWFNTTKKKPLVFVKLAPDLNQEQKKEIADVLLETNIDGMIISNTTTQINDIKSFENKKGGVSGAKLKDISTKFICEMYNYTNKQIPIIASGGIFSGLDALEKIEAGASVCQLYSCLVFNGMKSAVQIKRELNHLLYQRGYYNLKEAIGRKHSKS

[5] = P. aeruginosa biofilm formation inhibitors, primary screen, strain PAO1, LB-PBS medium, absorbance 600 nm (AID 1176); note: test concentration not given here; conditions: P. aeruginosa PAO1 growth/biofilm, A600, 12 h; higher = more signal
[6] = S. cerevisiae RM11-1a growth modifiers, primary screen, strain RM11-1a, OD600, basal, 24 h (AID 1177); conditions: OD600, 24 h, higher = more signal, called active from +8 up or from −8 down;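 note: cultures grown under basal conditions with no added stressor; test concentration not given here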
[7] = E. coli acrAB mutant growth effects, primary screen, E. coli filamentation inducers, strain DRC39, OD650, 24 h (AID 1178); conditions: higher = more signal, called active from +8 up or from −8 down;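 note: growth measured as culture turbidity by optical density at 650 nm; test concentration not given here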
[8] = E. coli acrAB mutant growth effects, primary screen, E. coli filamentation inducers, strain DRC39, OD650, 48 h (AID 1179);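 note: screen aims at cell division blockers that make cells filament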; conditions: E. coli DRC39 delta-acrAB growth, higher = more signal, called active from +8 up or from −8 down
[9] = RPMI8226 myeloma cell viability, profiling panel, resazurin fluorescence, basal, 24 h, PK04 Diversity Set (AID 1180); conditions: higher = more signal;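 note: RPMI8826 multiple myeloma cell line at 5000 cells per well; test concentration not given here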
[10] = target: E3 ubiquitin-protein ligase XIAP (Homo sapiens) (UniProt P98170); assay: XIAP binders, primary screen, biophysical, small-molecule microarray, fluorescence 635 nm (AID 1181); conditions: small-molecule microarray binding, higher = more signal;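 note: score merges 667 nm emission and signal to noise over triplicate slides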
Sequence of E3 ubiquitin-protein ligase XIAP (Homo sapiens) (P98170 whole entry, looked up): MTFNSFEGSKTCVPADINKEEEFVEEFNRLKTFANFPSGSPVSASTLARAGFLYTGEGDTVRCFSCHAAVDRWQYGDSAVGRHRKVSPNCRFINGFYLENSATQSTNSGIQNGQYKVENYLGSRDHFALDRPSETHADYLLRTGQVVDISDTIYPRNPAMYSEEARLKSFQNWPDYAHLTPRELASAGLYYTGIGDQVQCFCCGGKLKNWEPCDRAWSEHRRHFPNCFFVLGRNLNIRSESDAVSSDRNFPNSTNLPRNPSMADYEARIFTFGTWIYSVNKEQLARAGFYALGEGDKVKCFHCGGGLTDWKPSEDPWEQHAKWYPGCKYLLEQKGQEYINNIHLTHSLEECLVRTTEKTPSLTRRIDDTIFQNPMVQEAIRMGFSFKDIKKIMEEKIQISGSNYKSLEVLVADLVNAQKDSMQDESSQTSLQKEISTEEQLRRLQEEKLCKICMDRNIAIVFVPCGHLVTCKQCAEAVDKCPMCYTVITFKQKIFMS

**Q.** Which z-score [1] does the source give for `CC(C)CNC(=O)[C@@H]1c2ccccc2C(=O)N(Cc2ccccc2)[C@H]1c1ccc(CO)cc1` here?
**A.** 0.768

**Q.** And the z-score [2]?
**A.** -0.21 (inactive)

**Q.** And the z-score [3]?
**A.** -0.628 (inactive)

**Q.** What about the composite z-score [4] of the same molecule?
**A.** 0.13 (inactive)

**Q.** And the z-score [5]?
**A.** 0.388 (inactive)

**Q.** And the z-score [6]?
**A.** -0.232 (inactive)

**Q.** What about the z-score [7] of the same molecule?
**A.** 0.278 (inactive)

**Q.** And the z-score [8]?
**A.** 0.0254 (inactive)

**Q.** And the z-score [9]?
**A.** 0.19

**Q.** What about the composite z-score [10] of the same molecule?
**A.** 0.0785

**Q.** For `N#Cc1ccc(C(O)C2C=CC3C(=O)N(c4ccccc4)C(=O)C3N2Nc2ccc([N+](=O)[O-])cc2)cc1` (stereo not given), which z-score [1] is on record?
**A.** -0.298

**Q.** And the z-score [2]?
**A.** -0.0292 (inactive)

**Q.** And the z-score [3]?
**A.** -0.291 (inactive)

**Q.** And the composite z-score [4]?
**A.** 0.154 (inactive)

**Q.** And the z-score [5]?
**A.** 1.01 (inactive)

**Q.** And the z-score [6]?
**A.** -0.114 (inactive)

**Q.** What about the z-score [7] of the same molecule?
**A.** -1.15 (inactive)

**Q.** What about the z-score [8] of the same molecule?
**A.** -0.224 (inactive)

**Q.** What about the z-score [9] of the same molecule?
**A.** -0.783

**Q.** What about the composite z-score [10] of the same molecule?
**A.** -0.162

**Q.** Which z-score [1] does the source give for `CC(C)C[C@H]1NC(=O)[C@@]23C(=O)N[C@@H](Cc4ccccc4)C2[C@H](C)[C@@]2(C)O[C@H]2C3/C=C/C/C=C\CNC(=O)[C@@H]2CCCN2C1=O` (stereo not given in full) here?
**A.** -0.706

**Q.** And the z-score [2]?
**A.** -1.43 (inactive)

**Q.** And the z-score [3]?
**A.** -0.0195 (inactive)

**Q.** And the composite z-score [4]?
**A.** -0.742 (inactive)

**Q.** What about the z-score [5] of the same molecule?
**A.** 0.352 (inactive)

**Q.** What about the z-score [6] of the same molecule?
**A.** -0.162 (inactive)

**Q.** And the z-score [7]?
**A.** -0.467 (inactive)

**Q.** What about the z-score [8] of the same molecule?
**A.** -0.0699 (inactive)

**Q.** And the z-score [9]?
**A.** 0.476

**Q.** And the composite z-score [10]?
**A.** 0.155

**Q.** Which results are given for `CN(C)CCCC[C@@H]1NC(=O)[C@H]2C[C@@H](C(=O)O)[C@@H](c3cccc(OCCO)c3)N2C1=O`?
**A.** z-score [1]: 0.629; z-score [2]: -1.12 (inactive); z-score [3]: 0.499 (inactive); composite z-score [4]: -0.614 (inactive); z-score [5]: -0.0185 (inactive); z-score [6]: -0.452 (inactive); z-score [7]: -0.0925 (inactive); z-score [8]: -0.151 (inactive); z-score [9]: 0.546; composite z-score [10]: 0.332

**Q.** For `COCCOC(=O)N1C(=O)[C@@]2(c3cc(C#CC4=CCCCC4)ccc31)[C@H](C(=O)N1CCN(c3ncccn3)CC1)[C@H]1C(=O)O[C@H](c3ccccc3)[C@H](c3ccccc3)N1[C@@H]2c1ccccc1OCCO`, which z-score [1] is on record?
**A.** 1.32

**Q.** What about the z-score [2] of the same molecule?
**A.** 1.23 (inactive)

**Q.** And the z-score [3]?
**A.** 1.02 (inactive)

**Q.** And the composite z-score [4]?
**A.** 0.598 (inactive)

**Q.** What about the z-score [5] of the same molecule?
**A.** 4.43 (inactive)

**Q.** What about the z-score [6] of the same molecule?
**A.** 1.64 (inactive)

**Q.** What about the z-score [7] of the same molecule?
**A.** -0.368 (inactive)

**Q.** What about the z-score [8] of the same molecule?
**A.** -0.514 (inactive)

**Q.** And the z-score [9]?
**A.** 0.318

**Q.** What about the composite z-score [10] of the same molecule?
**A.** -0.312

**Q.** Which results are given for `Cc1ccc(S[C@]2(C(=O)NCCN3CCOCC3)CC(=O)N(C3CCCCC3)[C@@H]2c2ccc(CO)cc2I)cc1`?
**A.** z-score [1]: 1.5; z-score [2]: -0.0113 (inactive); z-score [3]: 0.482 (inactive); composite z-score [4]: 0.88 (inactive); z-score [5]: -0.447 (inactive); z-score [6]: 1.27 (inactive); z-score [7]: 0.464 (inactive); z-score [8]: 0.677 (inactive); z-score [9]: -1.29; composite z-score [10]: -0.302

**Q.** With `COC(=O)[C@]1(CO)N=C(c2ccc(OCCCO)cc2)O[C@@H]1c1ccccc1CN=[N+]=[N-]` as the molecule, how does the z-score [1] read?
**A.** -0.318

**Q.** What about the z-score [2] of the same molecule?
**A.** 0.443 (inactive)

**Q.** And the z-score [3]?
**A.** -0.529 (inactive)

**Q.** And the composite z-score [4]?
**A.** 0.415 (inactive)

**Q.** And the z-score [5]?
**A.** -0.677 (inactive)

**Q.** And the z-score [6]?
**A.** -0.299 (inactive)

**Q.** What about the z-score [7] of the same molecule?
**A.** -0.246 (inactive)

**Q.** What about the z-score [8] of the same molecule?
**A.** 0.321 (inactive)

**Q.** What about the z-score [9] of the same molecule?
**A.** -0.15

**Q.** And the composite z-score [10]?
**A.** -0.21

**Q.** What does the source list for `C[C@]1(C(=O)NCC(F)(F)F)c2ccccc2C(=O)N(Cc2ccc(OC(F)(F)F)cc2)[C@H]1c1ccc(CO)cc1`?
**A.** z-score [1]: 0.2; z-score [2]: -0.139 (inactive); z-score [3]: -0.296 (inactive); composite z-score [4]: 0.182 (inactive); z-score [5]: 1.48 (inactive); z-score [6]: -0.353 (inactive); z-score [7]: -0.414 (inactive); z-score [8]: -1 (inactive); z-score [9]: 0.14; composite z-score [10]: 0.212

**Q.** Which z-score [1] does the source give for `CCN(CC)c1ccc(N2CC=CC34O[C@@H]5C=CCOC(=O)[C@@H]5[C@H]3C(=O)N(CCO)[C@@H]4C2=O)cc1` (stereo not given in full) here?
**A.** 0.534

**Q.** What about the z-score [2] of the same molecule?
**A.** -0.0592 (inactive)

**Q.** What about the z-score [3] of the same molecule?
**A.** 0.762 (inactive)

**Q.** What about the composite z-score [4] of the same molecule?
**A.** -0.675 (inactive)

**Q.** And the z-score [5]?
**A.** -0.978 (inactive)

**Q.** And the z-score [6]?
**A.** 0.964 (inactive)

**Q.** What about the z-score [7] of the same molecule?
**A.** 1.15 (inactive)

**Q.** What about the z-score [8] of the same molecule?
**A.** 1.36 (inactive)

**Q.** What about the z-score [9] of the same molecule?
**A.** 0.828

**Q.** What about the composite z-score [10] of the same molecule?
**A.** 0.147

**Q.** With `[N-]=[N+]=NCc1ccccc1C[C@]1(C(=O)N2CCOCC2)N=C(c2ccc(OCCCO)cc2)O[C@H]1c1ccccc1CN=[N+]=[N-]` as the molecule, how does the z-score [1] read?
**A.** 0.133

**Q.** What about the z-score [2] of the same molecule?
**A.** 1.06 (inactive)

**Q.** And the z-score [3]?
**A.** -0.481 (inactive)

**Q.** And the composite z-score [4]?
**A.** 1.21 (inactive)

**Q.** And the z-score [5]?
**A.** 0.948 (inactive)

**Q.** What about the z-score [6] of the same molecule?
**A.** 2.39 (inactive)

**Q.** What about the z-score [7] of the same molecule?
**A.** 1.67 (inactive)

**Q.** What about the z-score [8] of the same molecule?
**A.** 0.93 (inactive)

**Q.** What about the z-score [9] of the same molecule?
**A.** -1.11

**Q.** What about the composite z-score [10] of the same molecule?
**A.** 0.411

**Q.** With `CC(=O)c1ccc(C(O)C2C=CC3C(=O)N(C)C(=O)C3N2NC(=O)OC(C)(C)C)cc1` (stereo not given) as the molecule, how does the z-score [1] read?
**A.** -1.69

**Q.** What about the z-score [2] of the same molecule?
**A.** 1.74 (inactive)

**Q.** And the z-score [3]?
**A.** -1.04 (inactive)

**Q.** And the composite z-score [4]?
**A.** 0.625 (inactive)

**Q.** And the z-score [5]?
**A.** 0.378 (inactive)

**Q.** And the z-score [6]?
**A.** 0.845 (inactive)

**Q.** And the z-score [7]?
**A.** -0.9 (inactive)

**Q.** And the z-score [8]?
**A.** -0.47 (inactive)

**Q.** What about the z-score [9] of the same molecule?
**A.** -1.05

**Q.** And the composite z-score [10]?
**A.** 0.155

**Q.** Which results are given for `C=CCN1C(=O)[C@]2(O[C@H](CCO)[C@@H]([Si](C)(C)c3ccc(OC)cc3)[C@@H]2C)c2ccccc21`?
**A.** z-score [1]: -2.84; z-score [2]: -5.08 (inactive); z-score [3]: -1.46 (inactive); composite z-score [4]: 0.0196 (inactive); z-score [5]: 0.225 (inactive); z-score [6]: 1.55 (inactive); z-score [7]: -0.377 (inactive); z-score [8]: -1.46 (inactive); z-score [9]: -2.74; composite z-score [10]: -0.144

**Q.** Which z-score [1] does the source give for `COC(=O)C(CC#Cc1ccc2c(c1)[C@]1(C(=O)N2)[C@H](c2ccc(O)cc2)N2[C@H](c3ccccc3)[C@H](c3ccccc3)OC(=O)[C@H]2[C@@H]1C(=O)N1CCc2cc(OC)c(OC)cc2C1)C(=O)OC` here?
**A.** 0.445

**Q.** And the z-score [2]?
**A.** 0.954 (inactive)

**Q.** What about the z-score [3] of the same molecule?
**A.** -0.938 (inactive)

**Q.** What about the composite z-score [4] of the same molecule?
**A.** -11.2 (active)

**Q.** What about the z-score [5] of the same molecule?
**A.** 0.573 (inactive)

**Q.** And the z-score [6]?
**A.** 1.58 (inactive)

**Q.** What about the z-score [7] of the same molecule?
**A.** -0.158 (inactive)

**Q.** What about the z-score [8] of the same molecule?
**A.** -0.627 (inactive)

**Q.** And the z-score [9]?
**A.** -4.12

**Q.** What about the composite z-score [10] of the same molecule?
**A.** -0.117
